Reference: PubChem BioAssay (NCI)
About 79,000 compounds went through this panel and 15% of them were active in at least one assay; those are over-represented in the sample as a whole. Cut-off read from the data, not from the text of the source: active = growth inhibition above about 70%; inactive = the rest.

How the values were obtained:
[1] = NCI Yeast Anticancer Drug Screen. Data for the rad50 strain (AID 155);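 note: 0% = growth of vehicle-only cultures of the same strain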; settings: S. cerevisiae rad50 strain growth inhibition; at 50.0 µM; active compounds read high
Method in brief: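 Readout: growth inhibition relative to vehicle-treated cultures. Compound exposure was carried out in a genetically defined yeast strain deficient in DNA damage repair.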

[2] = NCI Yeast Anticancer Drug Screen. Data for the mec2-1 strain (AID 157); settings: S. cerevisiae mec2-1 strain, at 50.0 µM, active compounds read high
Method in brief: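 Compounds were applied to mec2-1 yeast cells. Their growth was then compared with that of vehicle-treated cultures to give growth inhibition.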

[3] = NCI Yeast Anticancer Drug Screen. Data for the sgs1 mgt1 strain (AID 161);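 note: 0% = growth of cultures given vehicle only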; settings: S. cerevisiae sgs1 mgt1 strain, at 50.0 µM, active compounds read high
Method in brief: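 Percent growth inhibition was derived by comparing compound-exposed mutant yeast with vehicle-exposed cultures. The strain carries alterations in DNA damage repair.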

[4] = NCI Yeast Anticancer Drug Screen. Data for the cln2 rad14 strain (AID 165);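 note: 0% = growth equal to vehicle treated cultures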; settings: S. cerevisiae cln2 rad14 strain, at 50.0 µM, active compounds read high
Method in brief: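 Strain: cln2 rad14 yeast, altered in cell cycle control and DNA damage repair. Read-out: growth inhibition vs vehicle.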

[5] = NCI Yeast Anticancer Drug Screen. Data for the bub3 strain (AID 167); settings: S. cerevisiae bub3 mutant strain, at 50.0 µM, active compounds read high
Method in brief: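 Readout: yeast growth inhibition, expressed relative to vehicle-only wells. The test organism is a mutant strain from a panel with lesions in DNA repair or checkpoint genes.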

[6] = NCI Yeast Anticancer Drug Screen. Data for the mlh1 rad18 strain (AID 175); settings: S. cerevisiae mlh1 rad18 strain growth inhibition; at 50.0 µM; active compounds read high
Method in brief: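 A repair-deficient yeast strain is exposed to test compound, and growth is scored relative to vehicle-treated controls.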

Measured: growth inhibition

NCCc1ccc(O)c(O)c1
inactive: [1] -4.4% | [2] -4.2% | [3] -1.55% | [4] 4.25% | [5] -1.45% | [6] 1.85%

Cc1ccc(C2(C)NC(=S)N(NC(N)=S)C2=S)cc1 (configuration not stated)
inactive: [1] 32.3% | [2] 19.8% | [3] 7.15% | [4] 3.25% | [5] 4.65% | [6] 21.8%

CCCCc1c(C#N)c(=O)n2c(N)c(C#N)cnc2c1SC
inactive: [1] 18.9% | [2] 8.45% | [3] 21.2% | [4] 1.5% | [5] 12.7% | [6] 25.8%

C=C1C(=O)OC2CC(=C)C3CC=C(C)C3CC12 (configuration not stated)
inactive: [1] 41.8% | [2] 21.5% | [3] 19% | [4] 41.6% | [5] 25.8% | [6] 44.1%

Cn1nc(-c2ccccc2)c2c(/C=C/c3ccc(F)cc3)onc2c1=O
inactive: [1] -14.4% | [2] -17.9% | [3] 8.55% | [4] 8.35% | [5] 0.05% | [6] -15.3%

COC(=O)c1cc(-c2ccccc2)nc2c(Cl)cc(Cl)cc12
inactive: [1] -4.4% | [2] -12.1% | [3] -5.55% | [4] -28.6% | [5] 11.7% | [6] -14.4%

Cc1cc(NS(=O)(=O)c2ccc(NC(NC(=O)C(C(F)(F)F)C(F)(F)F)(C(F)(F)F)C(F)(F)F)cc2)no1
inactive: [1] 1.4% | [2] -18.1% | [3] -24.9% | [4] -8.4% | [5] 10.6% | [6] 0.55%

CCCCCCCOCC(=O)O
inactive: [1] 10% | [2] -5.8% | [3] 3.6% | [4] -30.2% | [5] 1.25% | [6] 17.6%

CCS(=O)(=O)OCCOC
inactive: [1] -2.65% | [2] -26.1% | [3] -17.1% | [4] 57.6% | [5] -14.8% | [6] 10.2%

Cn1ccccc1=O
inactive: [1] 36.8% | [2] -26.7% | [3] -8.55% | [4] -56.5% | [5] 3.4% | [6] 27.2%

NC(=O)N/N=C/C(Cc1ccccc1)=N/OCc1ccccc1
inactive: [1] -6.9% | [2] -1.8% | [3] -0.45% | [4] -17.6% | [5] 16.4% | [6] -1.75%

CCCCCCCCCCCCCCCCCC(=O)[O][Al][O]C(C)C
inactive: [1] -38.1% | [2] -35% | [3] -10.8% | [4] 4.55% | [5] -19.5% | [6] -14.9%

CCN(c1ccccc1)S(=O)(=O)c1cc(N)ccc1C
inactive: [1] -23.8% | [2] -10.7% | [3] 2.55% | [4] -2.8% | [5] -0.25% | [6] 4.55%

Cc1ccc(-c2nc(-c3nccc4ccccc34)oc2-c2ccccc2)cc1
inactive: [1] -6% | [2] 0.45% | [3] -45.4% | [4] -28.4% | [5] -29.7% | [6] 5.2%

CCOC(=O)Cn1nnnc1N
inactive: [1] -3.4% | [2] 23.6% | [3] -5.2% | [4] -21.9% | [5] -13.8% | [6] 30.6%

COC(=O)C(Cc1nc2ccc(Cl)cc2[nH]c1=O)/C(=N/O)C(=O)Nc1cccc(Cl)c1C (configuration not stated)
inactive: [1] 22.6% | [2] 0.95% | [3] 0.85% | [4] -40.9% | [5] 0.3% | [6] -4.55%

CCOC(=O)C1=C(Nc2ccc(F)cc2)C(=O)N(C(C)(C)C)C1
inactive: [1] 8.05% | [2] 1.3% | [3] 27.5% | [4] 6.35% | [5] 31.4% | [6] 21.6%

Oc1ccccc1CN1CCOCC1
inactive: [1] 22.4% | [2] 9.3% | [3] 26.9% | [4] 13.8% | [5] -7.2% | [6] 28.5%

C=CCOC(=O)/C=C\C(=O)OCC=C
inactive: [1] -4.6% | [2] 30.6% | [3] 6.8% | [4] -25.3% | [5] 9.1% | [6] 3.15%

CNc1ccc(C(=O)O)cc1C(F)(F)F
inactive: [1] -0.35% | [2] -1.45% | [3] -6% | [4] 0.65% | [5] -32.6% | [6] 8.85%

CCOC(=O)C(C)(C)Oc1ccc(N=[N+]=[N-])cc1
inactive: [1] 13.1% | [2] 9.15% | [3] 41.5% | [4] 4.35% | [5] 5.8% | [6] 19.6%

CCC1C(OC)=CC(CC)(CO)C=C1OC (configuration not stated)
inactive: [1] 4.35% | [2] -3.45% | [3] 6.15% | [4] 14.2% | [5] 6.8% | [6] -6.3%

CC1=C(O)c2cc3c(cc2C(=O)C1=O)OCO3
inactive: [1] -21.5% | [2] -0.95% | [3] -15% | [4] -15.6% | [5] -18.4% | [6] 26.9%

COC(=O)C(O)c1ccc(C(C)C)cc1 (configuration not stated)
inactive: [1] -34.5% | [2] -18.6% | [3] -13.9% | [4] -33.2% | [5] -26.4% | [6] -9.2%

Fc1ccccc1-c1nc2ccccc2s1
inactive: [1] 45% | [2] 3.75% | [3] 19.3% | [4] -3.45% | [5] 6.05% | [6] 28.3%

N/C(=N\S(=O)(=O)c1cc(C(F)(F)F)cc(C(F)(F)F)c1)c1ccncc1
inactive: [1] 4.95% | [2] 11.2% | [3] 23.9% | [4] 1.3% | [5] 19.6% | [6] 24.7%

COC(=O)/C(=N/Nc1cccc(Cl)c1)C(C(=O)C(=O)Nc1cccc(Cl)c1C)c1nc2ccccc2nc1C (configuration not stated)
inactive: [1] 44.8% | [2] 17.9% | [3] 42% | [4] 39.3% | [5] 11.8% | [6] 14.3%

NC(=S)NNc1ccccc1
inactive: [1] 0.2% | [2] -5.8% | [3] -0.05% | [4] -6.7% | [5] -2.6% | [6] -5.3%

O=C1ON(c2ccccc2)C(c2ccc(OCc3ccccc3)cc2)N1c1ccccc1 (configuration not stated)
inactive: [1] 42.6% | [2] 14% | [3] 11.8% | [4] 4.35% | [5] 27.5% | [6] 26.8%

Cn1c(Cl)c(C=O)c(=O)n(C)c1=O
inactive: [1] 17.8% | [2] -4.7% | [3] -5.95% | [4] -0.45% | [5] 7% | [6] -2.55%

CC(C)=C1C(=O)C[C@]2(C)C[C@H]3/C(=C(/C)CCC12)CC[C@@]3(C)O (some centres not stated)
inactive: [1] 46.5% | [2] -1.25% | [3] 2% | [4] 28.6% | [5] -6.05% | [6] -8.4%

C=C1CCC(OC(C)=O)C2(C)C(OC(C)=O)CC3OC3(C)C2C(OC(C)=O)C2C(C)C(=O)OC2C1Cl (configuration not stated)
inactive: [1] 3.2% | [2] -20.8% | [3] 1.55% | [4] 6.45% | [5] 3% | [6] 4.8%

COc1ccc2[nH]cc(CC(NC(C)=O)C(=O)O)c2c1 (configuration not stated)
inactive: [1] 1.75% | [2] -0.9% | [3] 1.55% | [4] -0.5% | [5] 3.85% | [6] -1.25%

CNC(=O)c1ccc(C(C)C)cc1
inactive: [1] 0.3% | [2] -1.95% | [3] -5.3% | [4] -10.7% | [5] 4.2% | [6] 0.65%

CC(=O)Nc1c(Nc2ccc3c(=O)[nH]ccc3c2C)cc[nH]c1=O
inactive: [1] 22.1% | [2] 13.7% | [3] 17.1% | [4] 14.5% | [5] 10.4% | [6] 27.5%

C=C(C/C(=C/S(C)=O)c1ccccc1)c1ccccc1 (configuration not stated)
inactive: [1] 43.9% | [2] 12.3% | [3] 18.7% | [4] 29.6% | [5] 20.9% | [6] 34.4%

CCCCN(CC)NC(=S)Nc1ccccc1
inactive: [1] -9.25% | [2] 9.7% | [3] -3.3% | [4] -18.4% | [5] 17.9% | [6] 5.6%

CCCCCCC(C)Oc1ccccc1Cl (configuration not stated)
inactive: [1] 5.35% | [2] -11.5% | [3] 7.9% | [4] -23.9% | [5] 6.4% | [6] -20.6%

COc1ccccc1NC(=O)CC(C)=O
inactive: [1] 7% | [2] -5.9% | [3] 7.8% | [4] -11.6% | [5] -15.8% | [6] -8.5%

O=C(OC(C[n+]1ccccc1)c1ccccc1)c1ccccc1 (configuration not stated)
inactive: [1] -0.55% | [2] -0.9% | [3] 4.5% | [4] 14.5% | [5] -6.4% | [6] 34%

CC(C)=NC(C(=O)O)C(C)(C)S (configuration not stated)
inactive: [1] -17.6% | [2] -15.2% | [3] -18.1% | [4] -12.3% | [5] -62% | [6] -17.1%

COC(=O)Cc1cccc2c(=O)c(S(=O)(=O)NC(=O)Nc3ccc(Cl)cc3)c(-c3ccccc3)oc12
inactive: [1] 20.9% | [2] 23.1% | [3] 31.6% | [4] 50.4% | [5] 35.4% | [6] 17.8%
